Source: PubChem BioAssay (several laboratories)
Hits are enriched below; roughly 2% of the tested compounds scored in any of these assays.
Exocytosis inh: lytic granule exocytosis inhibition | TALL-104 LAMP-1 surface exposure, flow cytometry; cells stimulated with thapsigargin and PMA | inhibition, % at 10 µM | 360,000 compounds, 0.66% hits;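 active = inhibition above about 55%, limit read from the data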
VLA-4 inh: inhibition in a human VLA-4 binding assay; P13612; VLA-4 expressing cells, ligand binding flow cytometry; inhibition, % (about 7 µM as worked out from the volumes in the protocol); 330,000 compounds, 0.2% hits; in the data active = inhibition above about 50%
ABCB6 inh MLPCN: inhibitors of human ABC transporter ABCB6; fluorescence ratio to DMSO, % at 10 µM; K562-ABCB6 porphyrin accumulation, flow cytometry, 1 h; stronger effect = lower value; 360,000 compounds, 0.19% hits;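 active = fluorescence ratio to DMSO below 75%, the collection mean minus 3 SD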;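 also: signal is porphyrin accumulated inside mitochondria; lower ratio means ABCB6 inhibition with less porphyrin fluorescence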
PG9 binder: small molecules binding HIV-1 gp120 antibody PG9; 360,000 compounds, 0.43% hits; TR-FRET gp120-PG9 antibody binding; inhibition, % at 6.7 µM; in the data active = inhibition above about 8.5%
Rev-erbA mod: modulates human Rev-erb alpha binding to DNA. P20393. Rev-erbα–FITC-DNA binding, fluorescence polarization, 90 min. activity, % at 10 µM. 370,000 compounds, 0.79% hits. AID 1259318;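 active = activity above about 14%, limit read from the data; passing the limit was not always enough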
NR1D1 mod conf: Rev-erb alpha (human) modulation, hit confirmation. activation, % at 25 µM. 3,000 compounds, 61% hits. Rev-erb alpha FITC-DNA binding, fluorescence polarization, 90 min. shares compounds with Rev-erbA mod;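 active = activation at or above a set limit, or at least 3 SD above the negative control mean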
RORg counter: RORgamma DNA-binding activity, dose-response counter-screen; shares compounds with Rev-erbA mod; purified RORgamma protein-FITC-DNA binding, fluorescence polarization; IC50, µM; 910 compounds, 8% hits;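 active = Compounds whose fitted half-maximal concentration for disrupting protein-DNA binding is below 10 micromolar; the record names Rev-erb in its text, so the target is in doubt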
Large screens that a line does not name were inactive (follow-up assays come after a bar, where shown).

CCN(C(=O)Cn1c(=O)oc2ccccc21)c1cccc(C)c1	none
COc1cccc(C(=O)n2ccc3ccc(-c4ccc5ccn(Cc6ccc(C#N)cc6)c5c4)cc32)c1	Rev-erbA mod 48 (no result: Exocytosis inh, VLA-4 inh, ABCB6 inh MLPCN, PG9 binder) | NR1D1 mod conf inactive
Cc1ccc2[nH]cc(S(=O)(=O)c3ccc(C)c(C)c3)c(=O)c2c1	Rev-erbA mod 56 | NR1D1 mod conf 33 | RORg counter inactive
O=C(C(=O)N1CCN(S(=O)(=O)c2ccc(OC(F)(F)F)cc2)CC1)c1cccc(C(F)(F)F)c1	none (no result: Exocytosis inh, VLA-4 inh, ABCB6 inh MLPCN)
C=CCC[C@H](Cc1ccc(F)cc1)C(=O)OC[C@@H](C)NC(=O)[C@@H](CC=C)CC(=O)N[C@H](CO)Cc1ccccc1	none
CC(=O)c1cccc(S(=O)(=O)N2CCN(c3nc4cc(C)cc(C)c4cc3C#N)CC2)c1	Rev-erbA mod 174 | NR1D1 mod conf 137
CN1C(=O)c2cc(NS(C)(=O)=O)ccc2OC[C@H]2O[C@@H](CC(=O)NCc3ccc(-c4ccccc4)cc3)CC[C@@H]21	Rev-erbA mod 83 (no result: Exocytosis inh, VLA-4 inh, ABCB6 inh MLPCN, PG9 binder) | NR1D1 mod conf 20
COc1ccc(-c2cn(-c3ccc(C)cc3C)c(=S)[nH]2)cc1OC	Rev-erbA mod 23 | NR1D1 mod conf inactive
CC[n+]1c(/C=C/c2c[nH]c3ccccc23)ccc2cc(C)ccc21	Rev-erbA mod 126 (no result: Exocytosis inh, VLA-4 inh, ABCB6 inh MLPCN) | NR1D1 mod conf 102 | RORg counter inactive
C=CCn1c(C)cc(C2=NNC(=Nc3ccc(C)cc3)SC2)c1C	none
Cc1ccc(-c2csc3nnc(SCC(=O)Nc4nsc(-c5ccccc5)n4)n23)cc1	none
COC(=O)COc1ccc2cc(-c3ccccc3)c(=O)oc2c1	none
O=C1N2Cc3ccccc3C2CS(=O)(=O)N1CCc1ccccc1 (configuration not stated)	none (no result: Exocytosis inh, VLA-4 inh, ABCB6 inh MLPCN, PG9 binder)
Cc1nn(-c2ccccc2)c(C)c1NC(=O)COC(=O)c1cc(Br)ccc1O	Rev-erbA mod 31 | NR1D1 mod conf inactive
O=c1c(Cl)c(N2CCN(S(=O)(=O)c3ccc(F)cc3)CC2)cnn1-c1cccc(Cl)c1	Rev-erbA mod 28 | NR1D1 mod conf 28
CNC(=O)COC(=O)c1cc2c(C)nn(-c3ccc(F)cc3)c2s1	Rev-erbA mod 17 | NR1D1 mod conf inactive
Nc1ccc(N2CCCCC2)c(S(=O)(=O)Nc2ccccc2Cl)c1	none
CC1(C)Cc2c(sc3nnn(Cc4ccc(Cl)cc4)c(=O)c23)CO1	none
O=C(CSc1nc2ccsc2c(=O)n1Cc1ccccc1)NCc1ccco1	PG9 binder 16, Rev-erbA mod 17 | NR1D1 mod conf inactive
COc1cc(N)ccc1Nc1c2ccccc2nc2ccccc12	none (no result: VLA-4 inh, PG9 binder, Rev-erbA mod)
COc1ccc(-c2cc(-c3ccc(C)cc3)nc(SCc3nnc(-c4ccccc4)o3)c2C#N)cc1OC	Rev-erbA mod 80 | NR1D1 mod conf 37 | RORg counter inactive
Cc1ccc(S(=O)(=O)N2[C@@H](c3ccccc3)C(C(=O)O)=CC[C@H]2c2cccc(C)c2)cc1	none
CCOC(=O)c1c(NC(=O)CN(CC)CC)sc2c1CCC2	Rev-erbA mod 33 | NR1D1 mod conf inactive
COC(=O)[C@@]12CCCCC3=C1N(CCC3)C(=O)[C@H]2CC(=O)N1CCCC1	none (no result: Exocytosis inh, VLA-4 inh, ABCB6 inh MLPCN, PG9 binder)
O=C(Nc1ccc(Oc2ncnc3cc(Cl)ccc23)nc1)c1cccs1	Rev-erbA mod 55 | NR1D1 mod conf 27
Fc1ccc(C2=NOC(c3nnc(-c4ccccc4)o3)C2)cc1 (configuration not stated)	none
COC(=O)C1CCN(C(=O)c2cc3c(=O)n4cccc(C)c4nc3n2Cc2ccccc2)CC1	Rev-erbA mod 40 | NR1D1 mod conf 23
Cc1cc(NC(=O)c2ccc(NS(=O)(=O)c3ccc(C)c(C)c3)cc2)no1	none (no result: Exocytosis inh, VLA-4 inh, ABCB6 inh MLPCN, PG9 binder)
COc1cc(-c2nn3c(COc4ccccc4)nnc3s2)cc(OC)c1OC	Rev-erbA mod 45 | NR1D1 mod conf 44 | RORg counter inactive
O=C(/C=C\Nc1ccc2c(c1)OCO2)c1ccccn1	Rev-erbA mod 28 | NR1D1 mod conf inactive
N#Cc1cccc(NC(=O)COC(=O)c2ccccc2Sc2ccccc2C#N)c1	Rev-erbA mod 37 | NR1D1 mod conf 21
COc1ccc(NC(=O)c2cccc3c2C(=O)N(C2CCCCC2)C3)cc1	none
